# S-ASM inh: blocks human secretory acid sphingomyelinase; placental ASM, HMU-PC fluorogenic substrate, 60 min; AID 504937; Potency, µM (highest dose often 57.5 µM), without a hit: at the highest dose activity change, negative = inhibition, usual class: inhibitors; P17405; hit rate 0.006% among 340,000
# Target sequence (P17405 47-631 limits assumed): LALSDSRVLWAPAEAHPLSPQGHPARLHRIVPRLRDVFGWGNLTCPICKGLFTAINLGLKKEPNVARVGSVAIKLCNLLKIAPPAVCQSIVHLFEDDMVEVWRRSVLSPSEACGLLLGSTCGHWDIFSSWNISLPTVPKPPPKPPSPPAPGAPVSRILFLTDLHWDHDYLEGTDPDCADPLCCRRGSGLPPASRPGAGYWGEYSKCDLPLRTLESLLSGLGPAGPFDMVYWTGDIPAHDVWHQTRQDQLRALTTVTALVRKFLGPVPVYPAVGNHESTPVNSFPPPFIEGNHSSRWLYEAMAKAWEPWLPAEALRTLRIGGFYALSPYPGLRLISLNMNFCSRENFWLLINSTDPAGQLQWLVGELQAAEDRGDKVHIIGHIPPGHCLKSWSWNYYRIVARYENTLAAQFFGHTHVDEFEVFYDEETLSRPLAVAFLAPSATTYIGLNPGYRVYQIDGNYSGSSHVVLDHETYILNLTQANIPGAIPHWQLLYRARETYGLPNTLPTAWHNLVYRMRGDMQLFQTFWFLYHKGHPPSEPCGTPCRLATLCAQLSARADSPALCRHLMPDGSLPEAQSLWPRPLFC
#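 Fluorogenic HMU-PC substrate (9 uM final) is turned over by placental ASM in 60 min at 37 C after a 10 min compound preincubation. Reaction ended by alkaline stop (pH 10), with fluorescence read at 386/447 nm.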
# Rango release inh: prevents RanGTP from dissociating the Rango-importin beta complex; O95149+P62826; Biochemical FRET Rango-importin beta, RanGTP-induced dissociation; Potency, µM (highest dose often 46.1 µM), for the others: at the top dose activity change, negative = inhibition; hit rate 0.071% among 340,000; AID 540253; calls by dose curve; note: % of control where 0% means no effect; nearly all actives have a fitted effect of over 45% in size
#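 Compounds sat 5 min at room temperature with 0.1 uM Rango biosensor plus 0.25 uM importin beta, then FRET pre-read. RanGTP-RCC1 (0.6 uM Ran, 2mM GTP, 0.2 uM RCC1) added for 45 min, and the CFP/YFP post-read measured blocked complex dissociation.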
# Abeta yeast res: compounds reversing amyloid beta toxicity in yeast; yeast expressing A-beta42, growth rescue, OD600, 48 h; response scale: 0% DMSO, 100% iron-clioquinol control; Potency, µM (highest dose often 46.1 µM), usual class: activators; hit rate 0.063% among 410,000; note: nearly all actives have a fitted effect of over 55% in size
#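 Yeast A-beta toxicity model in growth medium with pinned compounds, 48 h at 30 C; growth read as absorbance at 600 nm. Normalized to FeCl3/clioquinol equimolar mix (positive) and DMSO (negative).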
# aSyn rescue: inhibitors of alpha-synuclein toxicity in yeast; Yeast expressing alpha-synuclein, growth rescue, BacTiter-Glo, 24 h; Potency, µM (top dose mostly 46.1 µM), without a hit: at the top dose growth rescue (activation), hits mostly activators; hit rate 0.14% among 370,000; note: % of control where 0% means no effect; nearly all actives have a fitted effect of over 65% in size
#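 Screening used galactose-induced yeast with toxic alpha-synuclein levels, exposed to compound for 24 hr at 30 deg C. Cell growth, read with BacTiter-Glo luminescence, gave the measured signal.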
# Rango complex inh: Rango-importin beta binding inhibition | Potency, µM (highest dose often 92.2 µM), inactives show top-dose inhibition of complex formation | Q14974 | Rango CFP/YFP FRET sensor + importin beta, 45 min | hit rate 0.031% among 340,000 | AID 540263; calls by dose curve;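 note: 0% = DMSO wells and 100% = buffer wells lacking importin beta; nearly all actives have a fitted effect of over 15% in size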
#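 FRET biosensor (snurportin 1 IBB flanked by EYFP and cerulean), 50 nM, with compound 5 min, then 0.125 microM importin beta in PBS, 1 mM DTT, 0.02% Tween-20, 0.1% BSA. CFP/YFP ratio read after 45 min at room temperature; pre-read flags interference.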
# TDP-43 yeast inh: inhibitors of TDP-43 toxicity in yeast; Potency, µM (series often up to 46.1 µM), inactives show at the top dose growth rescue (activation), most hits filed as activators; hit rate 1.8% among 410,000; TDP-43 expressing yeast growth rescue, BacTiter-Glo, 24 h; note: % of control where 0% means no effect; nearly all actives have a fitted effect of over 50% in size
#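 Yeast expressing TDP-43 (pregrown in raffinose, seeded at OD600=0.02 in galactose medium) exposed to compounds 24 hr at 30 deg C. Growth read by BacTiter-Glo luminescence; rescue of toxicity appears as increased signal.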
# Numbers without * were called inactive; i = inactive; ? = inconclusive; · = no result given; [ ] = another dose, or the depositor's remark. Only some compounds are listed: those with a hit (about 2% of all), similar ones and a draw of the others. Unless noted, calls come from the whole dose curve; as a rule, active = well fitted curve in the direction sought with a large enough effect; inconclusive = small, poorly fitted or top-dose-only effect, or another doubt; inactive = no such curve, though single readings can be large; an effect the other way counts as inactive or inconclusive. Potency is the fitted concentration of half-maximal effect.
SMILES,S-ASM inh,Rango release inh,Abeta yeast res,aSyn rescue,Rango complex inh,TDP-43 yeast inh
COc1ccc(NC(=O)NC2COc3ccccc3C2)c(OC)c1 (stereo not given),·,·,i,·,·,9%
O=C(Nc1cccc(NC(=O)c2ccccc2Cl)c1)c1cccs1,-4%,1%,i,-17%,0%,22µM*
CCOC(=O)c1ccc(NC(=O)CSc2c3c(nc4cc(Cl)ccc24)CCCC3)cc1,·,·,i,·,·,16µM*
C(=N\NC1=Nc2cccc3cccc1c23)/c1ccccn1,-22%,-29%,?,0%,?,20µM*
O=C(O)c1ccc(SCc2ccccc2)nc1,7%,-18%,i,7%,-4%,13µM*
O=S(=O)(c1ccccc1)N1N=C(c2cccs2)CC1c1ccc(F)cc1 (stereo not given),0%,-6%,i,0%,4%,-23%
Cc1ccnc(Sc2ncccc2[N+](=O)[O-])n1,-1%,23%,i,1%,?,20%
S=C1NC(c2ccccc2)=CC(c2ccccc2)N1 (stereo not given),18%,0%,13µM*,17%,?,-25%
O=C(CCn1c(=O)c2cccn2c2cccnc21)NCc1ccc(Cl)cc1,·,·,i,·,·,21%
Cn1cc(C(=O)c2cccc(Cl)c2Cl)cc1C(=O)O,4%,18%,i,-2%,0%,0%
Cc1ccc2oc(=O)n(Cc3ccc(OC(C)C)cc3)c2c1,-1%,-2%,i,7%,0%,?
c1ccc(-n2nnnc2-c2cccc3ccccc23)cc1,2%,-11%,i,5%,3%,14µM*
O=C(NCc1ccccc1F)C1CCN(c2nnc(-n3cccc3)s2)CC1,·,·,i,-1%,·,0%
Cc1cc(NS(=O)(=O)c2ccc(CC(C)C)cc2)no1,-3%,30%,i,2%,5%,18µM*
Cc1ccccc1NC(=O)/C=C/c1ccc([N+](=O)[O-])s1,-1%,0.65µM*[inhibitor],i,15%,?,?
O=C(NCc1csc(-c2ccccc2)n1)c1cc(F)cc2c1OCOC2,-4%,21%,i,6%,0%,13µM*
CC1(C(=O)NS(=O)(=O)C2CC2)CCN(C(=O)C2(c3ccc(Cl)cc3)CCCC2)C1 (stereo not given),·,·,i,4%,·,-5%
COc1cc(OC)c2c(c1)S(=O)(=O)C(c1ccccc1)=C2N,0%,2%,16µM*,1%,0%,5%
COc1cccc(OCc2nc3ccccc3n2Cc2ccccc2)c1,·,·,?,·,·,22µM*
O=C(Cc1ccc(F)cc1)Nc1nnc2n1CCS2,·,·,i,-1%,·,17%
COc1ccc(C(=O)O/N=C(\N)c2ccccc2)c(OC)c1,0%,-11%,i,-39%,5%,14µM*
CC1CCN(c2oc(/C=C/c3ccc(F)cc3)nc2C#N)CC1,·,·,i,·,·,-9%
Cc1cccc(-n2ccnc2SCC(=O)Nc2ccc3c(c2)OCO3)c1,·,·,i,10%,·,20µM*
O=C(Nc1ccc(F)c(Cl)c1)c1cc(C2CCCN(C(=O)c3cccs3)C2)on1 (stereo not given),·,·,i,0%,·,22µM*
Cc1ccccc1NC(=S)N(Cc1ccccn1)Cc1ccccc1Cl,-4%,5%,13µM*,4%,-4%,?
SMILES,S-ASM inh,Rango release inh,Abeta yeast res,aSyn rescue,Rango complex inh,TDP-43 yeast inh
COc1cc(/C=C2\C=Cc3ccccc32)ccc1N(C)C,·,·,·,-9%,·,·
COc1cc2nc(Cl)nc(NC3CCN(Cc4ccccc4)CC3)c2cc1OC,·,·,·,1%,·,·
CCCCNC(=S)N(C)/N=C/c1ccc(F)cc1,-4%,-12%,i,-15%,1%,11µM*
Cc1cc(C)cc(NC(=O)C2CCCN(c3nnc(C)c4c(C)n(-c5ccccc5)nc34)C2)c1 (stereo not given),·,·,i,·,·,16%
COc1ccccc1OC(C)C(=O)N1CCC(c2nc3ccccc3s2)CC1 (stereo not given),·,·,i,·,·,14µM*
COc1cccc(C(=O)Oc2c(Br)cc(Br)cc2/C=N/NC(=O)c2cc(C)[nH]n2)c1,-19%,18µM*,i,-2%,?,-8%
Cc1ccc(NC(=O)c2cc(S(=O)(=O)N3CCCC(C)C3)cn2C)c(Br)c1 (stereo not given),·,·,i,·,·,22%
CCOc1ccc(-c2noc(CCC(=O)O)n2)cc1,0%,6%,i,0%,4%,32µM*
N/C(=N\OC(=O)CC1CCCCC1)c1ccc(Cl)cc1,-3%,-6%,i,-21%,-1%,?
COc1cccc(-c2sc3ccc(OC)cc3c2-c2ccc(OCCN3CCOCC3)cc2)c1,?,-20%,i,-44%,5%,35µM*
Fc1ccc(Nc2ncnc3c2nc2n3CCCCC2)c(F)c1,·,·,i,·,·,11µM*
COc1ccc(/C(N)=N/OC(=O)CC2CCCCC2)cc1OC,-1%,-8%,i,1%,1%,22µM*
CCC(=O)NC(=S)Nc1cccc(NC(=O)c2ccccc2Cl)c1,0%,4%,i,-2%,0%,14µM*
COc1ccccc1N(CC(O)COc1ccc(C)cc1)S(=O)(=O)c1ccccc1 (stereo not given),-5%,7%,i,?,-2%,0%
COc1cc(Cl)nn(-c2ccccc2)c1=O,0%,-7%,i,-1%,?,3%
Nc1ccc2c(c1)-c1ccc(F)cc1C2=O,-10%,2%,i,14µM*,11%,-17%
Cc1ccc(C)c(NC(=S)NCCc2ccc(F)cc2)c1,-4%,-2%,?,2%,1%,?
O=C(Nc1nnc(-c2ccco2)o1)c1ccc(Cl)cc1,-2%,16%,?,11µM*,0%,?
Cc1ccc(O)c(NC(=O)COCc2cc(-c3ccco3)on2)c1,·,·,i,·,·,-2%
Cc1ccc(NC(=O)c2nc(SCc3ccccc3F)ncc2Cl)cc1,·,·,·,-4%,·,·
O=C(COc1ccc(Cl)cc1)NCC(c1ccco1)S(=O)(=O)c1ccc(Cl)cc1 (stereo not given),·,·,i,·,·,35µM*
CCOC(=O)c1c(C)oc2nc(C)nc(NCc3ccc(OC)cc3OC)c12,·,·,i,·,·,-2%
